Measurements: PubChem BioAssay (EPA / NIEHS)
Active and inactive are the calls of the source. The calls were made as follows: active = hit-call score of the fitted dose curve at least 0.9, where 1 is the maximum; inactive = score below 0.9.

Key:
[1] = BSK_hDFCGF_SRB: Viability Assessment in the BioMAP Diversity Plus: hDFCGF Assay (AID 2283061); details: primary human foreskin fibroblasts;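 also: cells exposed to compound for 24 h before the read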
How it was run: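 Human foreskin primary fibroblasts were treated with compound and assessed 24 h after dosing. Total protein was measured by sulforhodamine B staining (0.1% SRB after 10% TCA fixation, 560 nm read) as a cytotoxicity marker, with bidirectional fitting against DMSO baseline.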

[2] = read-out: TIMP metallopeptidase inhibitor 1 (TIMP1), TIMP1 (gene 7076); experiment: BSK_hDFCGF_TIMP1: BioMAP Diversity Plus: hDFCGF Assay for TIMP metallopeptidase inhibitor 1 (TIMP1) Biomarker Activity (AID 2283062); details: primary human foreskin fibroblasts; actives raise or lower the signal
How it was run: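 Primary human foreskin fibroblasts in the hDFCGF system were dosed with compound for 24 h, then TIMP-1 was measured by ELISA. Activity was fitted bidirectionally relative to DMSO control; parallel SRB staining assessed cytotoxicity.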

[3] = read-out: Monokine induced gamma interferon (MIG), CXCL9 (gene 4283); experiment: BSK_hDFCGF_MIG: BioMAP Diversity Plus: hDFCGF Assay for Monokine induced gamma interferon (MIG) Biomarker Activity (AID 2283063); details: primary human foreskin fibroblasts; actives raise or lower the signal
How it was run: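 ELISA read-out of MIG from primary human dermal fibroblasts 24 h post-dosing. Gain or loss of signal fitted bidirectionally, DMSO as baseline.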

[4] = read-out: Matrix Metallopeptidase 1 (MMP1), MMP1 (gene 4312); experiment: BSK_hDFCGF_MMP1: BioMAP Diversity Plus: hDFCGF Assay for Matrix Metallopeptidase 1 (MMP1) Biomarker Activity (AID 2283064); details: primary human foreskin fibroblasts; actives raise or lower the signal
How it was run: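 MMP1 levels quantified by ELISA 24 h after dosing human dermal fibroblast cultures, with parallel SRB total-protein staining for overt cytotoxicity. Data fitted in both directions against DMSO baseline.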

[5] = read-out: Vascular cell adhesion molecule 1 (VCAM1), VCAM1 (gene 7412); experiment: BSK_hDFCGF_VCAM1: BioMAP Diversity Plus: hDFCGF Assay for Vascular cell adhesion molecule 1 (VCAM1) Biomarker Activity (AID 2283065); details: primary human foreskin fibroblasts; actives raise or lower the signal;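 as to AC50: VCAM-1 protein level quantified by ELISA after 24 h chemical exposure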
How it was run: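 Primary human foreskin fibroblasts (hDFCGF system) were dosed with chemical and VCAM-1 was measured by ELISA 24 h later. Bidirectional curve fitting used DMSO as negative control and activity baseline.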

[6] = read-out: Plasminogen activator inhibitor-1 (PAI1), SERPINE1 (gene 5054); experiment: BSK_hDFCGF_PAI1: BioMAP Diversity Plus: hDFCGF Assay for Plasminogen activator inhibitor-1 (PAI1) Biomarker Activity (AID 2283066); details: primary human foreskin fibroblasts; actives raise or lower the signal
How it was run: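 ELISA readout of PAI-1 from primary human skin fibroblast cultures, 24 h after compound addition. Gain or loss of signal was fitted bidirectionally against DMSO baseline.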

[7] = read-out: Intercellular Adhesion Molecule 1 (ICAM1), ICAM1 (gene 3383); experiment: BSK_KF3CT_ICAM1: BioMAP Diversity Plus: KF3CT Assay for Intercellular Adhesion Molecule 1 (ICAM1) Biomarker Activity (AID 2283067); details: primary human keratinocytes with fibroblasts; actives raise or lower the signal
How it was run: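 Human keratinocyte plus foreskin fibroblast primary co-culture was exposed to chemical for 24 h. ICAM-1 was then quantified by ELISA, and the data were fit bidirectionally against DMSO as the negative control and baseline.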

[8] = read-out: Interferon-gamma inducible Protein 10 (IP10), CXCL10 (gene 3627); experiment: BSK_KF3CT_IP10: BioMAP Diversity Plus: KF3CT Assay for Interferon-gamma inducible Protein 10 (IP10) Biomarker Activity (AID 2283068); details: primary human keratinocytes with fibroblasts; actives raise or lower the signal
How it was run: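 ELISA read-out of IP-10 after 24 h chemical dosing of human skin primary co-culture (keratinocytes, foreskin fibroblasts). Gain or loss of signal relative to DMSO, bidirectional curve fit.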

[9] = BSK_KF3CT_SRB: Viability Assessment in the BioMAP Diversity Plus: KF3CT Assay (AID 2283069); details: primary human keratinocytes with fibroblasts
How it was run: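 Cytotoxicity was gauged by SRB staining (0.1% SRB, 10% TCA fixation, 560 nm) of parallel cultures at 24 h. The cells were primary human skin keratinocytes co-cultured with fibroblasts, and activity was fitted in both directions against DMSO.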

[10] = read-out: Interleukin-1 alpha (IL1a), IL1A (gene 3552); experiment: BSK_KF3CT_IL1a: BioMAP Diversity Plus: KF3CT Assay for Interleukin-1 alpha (IL1a) Biomarker Activity (AID 2283070); details: primary human keratinocytes with fibroblasts; actives raise or lower the signal
How it was run: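 IL-1a was detected by ELISA 24 h after chemical treatment of a co-culture of human skin keratinocytes and foreskin fibroblasts. Gain or loss of signal was fitted against the DMSO baseline.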

[11] = read-out: TIMP metallopeptidase inhibitor 2 (TIMP2), TIMP2 (gene 7077); experiment: BSK_KF3CT_TIMP2: BioMAP Diversity Plus: KF3CT Assay for TIMP metallopeptidase inhibitor 2 (TIMP2) Biomarker Activity (AID 2283071); details: primary human keratinocytes with fibroblasts; actives raise or lower the signal
How it was run: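 ELISA readout of TIMP-2 in keratinocyte plus foreskin fibroblast co-cultures (human skin primary cells), 24 h post-dose. Gain or loss of signal fitted relative to DMSO.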

[12] = read-out: Transforming growth factor beta 1 (TGFb1), TGFB1 (gene 7040); experiment: BSK_KF3CT_TGFb1: BioMAP Diversity Plus: KF3CT Assay for Transforming growth factor beta 1 (TGFb1) Biomarker Activity (AID 2283072); details: primary human keratinocytes with fibroblasts; actives raise or lower the signal
How it was run: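 Read-out: ELISA for TGF-b1 in keratinocyte/foreskin fibroblast human skin co-culture, 24 h after dosing; bidirectional curve fit vs DMSO baseline; gain or loss of signal scored.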

[13] = read-out: C-C motif chemokine 2 (Homo sapiens) (UniProt P13500); experiment: BSK_KF3CT_MCP1: BioMAP Diversity Plus: KF3CT Assay for Monocyte Chemoattractant Protein 1 (MCP1/CCL2) Biomarker Activity (AID 2283073); details: primary human keratinocytes with fibroblasts; actives raise or lower the signal
How it was run: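 Human keratinocyte plus foreskin fibroblast primary co-culture exposed to chemical for 24 h. MCP-1 levels measured by ELISA. Bidirectional curve fitting relative to DMSO negative control as baseline.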

[14] = read-out: Matrix Metallopeptidase 9 (MMP9), MMP9 (gene 4318); experiment: BSK_KF3CT_MMP9: BioMAP Diversity Plus: KF3CT Assay for Matrix Metallopeptidase 9 (MMP9) Biomarker Activity (AID 2283074); details: primary human keratinocytes with fibroblasts; actives raise or lower the signal;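 as to AC50: MMP9 protein level quantified by ELISA in the co-culture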
How it was run: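 MMP-9 quantified by ELISA after 24 h chemical treatment of primary human skin keratinocyte/fibroblast co-cultures; gain or loss fitted against DMSO, with parallel SRB staining (0.1% SRB, 560 nm) for overt cytotoxicity.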

[15] = read-out: urokinase plasminogen activator (uPA), PLAU (gene 5328); experiment: BSK_KF3CT_uPA: BioMAP Diversity Plus: KF3CT Assay for urokinase plasminogen activator (uPA) Biomarker Activity (AID 2283075); details: primary human keratinocytes with fibroblasts; actives raise or lower the signal
How it was run: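 ELISA read-out of uPA 24 h after dosing human skin keratinocytes co-cultured with foreskin fibroblasts. Signal change fitted both ways relative to DMSO; sulforhodamine B on parallel cultures marks overt cytotoxicity.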

CD40, CD40 (gene 958) = experiment: BSK_LPS_CD40: BioMAP Diversity Plus: LPS Assay for CD40 Biomarker Activity (AID 2283076); details: primary human HUVEC with PBMC; actives raise or lower the signal
How it was run: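 Primary human umbilical vein endothelial cells co-cultured with peripheral blood mononuclear cells, LPS-stimulated, were dosed with chemical and read 24 h later. CD40 levels were measured by ELISA and fitted bidirectionally against DMSO as negative control and baseline.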

[16] = read-out: E-selectin (Homo sapiens) (UniProt P16581); experiment: BSK_LPS_Eselectin: BioMAP Diversity Plus: LPS Assay for Eselectin Biomarker Activity (AID 2283077); details: primary human HUVEC with PBMC; actives raise or lower the signal
How it was run: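 Human umbilical vein endothelial cells co-cultured with peripheral blood mononuclear cells under LPS stimulation; E-selectin measured by ELISA 24 h after chemical dosing. Activity fitted bidirectionally against DMSO as negative control and baseline.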

[17] = read-out: Interleukin-8 (IL8), CXCL8 (gene 3576); experiment: BSK_LPS_IL8: BioMAP Diversity Plus: LPS Assay for Interleukin-8 (IL8) Biomarker Activity (AID 2283078); details: primary human HUVEC with PBMC; actives raise or lower the signal
How it was run: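 Human umbilical vein endothelial cells co-cultured with PBMC were stimulated with LPS; IL-8 levels were measured by ELISA 24 h after chemical dosing. Activity was fitted bidirectionally against DMSO as negative control and baseline.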

[18] = BSK_LPS_SRB: Viability Assessment in the BioMAP Diversity Plus: LPS Assay (AID 2283079); details: primary human HUVEC with PBMC;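 also: total protein by sulforhodamine B absorbance as a cytotoxicity measure; measured one day after compound addition; fitted in both directions against DMSO so loss or gain of signal counts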
How it was run: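 Human umbilical vein endothelial cells co-cultured with PBMC (LPS system) were dosed for 24 h. Total protein was stained with 0.1% sulforhodamine B after 10% TCA fixation, read at 560 nm, and fitted bidirectionally against DMSO baseline.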

[19] = read-out: Interleukin-1 alpha (IL1a), IL1A (gene 3552); experiment: BSK_LPS_IL1a: BioMAP Diversity Plus: LPS Assay for Interleukin-1 alpha (IL1a) Biomarker Activity (AID 2283080); details: primary human HUVEC with PBMC; actives raise or lower the signal
How it was run: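 Human umbilical vein endothelial cells co-cultured with peripheral blood mononuclear cells were LPS-stimulated and exposed to test chemicals for 24 h. IL-1 alpha was quantified by ELISA, with bidirectional curve fitting against DMSO as the negative control and baseline.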

Measured: AC50

Sequence of E-selectin (Homo sapiens) (P16581 whole entry, looked up): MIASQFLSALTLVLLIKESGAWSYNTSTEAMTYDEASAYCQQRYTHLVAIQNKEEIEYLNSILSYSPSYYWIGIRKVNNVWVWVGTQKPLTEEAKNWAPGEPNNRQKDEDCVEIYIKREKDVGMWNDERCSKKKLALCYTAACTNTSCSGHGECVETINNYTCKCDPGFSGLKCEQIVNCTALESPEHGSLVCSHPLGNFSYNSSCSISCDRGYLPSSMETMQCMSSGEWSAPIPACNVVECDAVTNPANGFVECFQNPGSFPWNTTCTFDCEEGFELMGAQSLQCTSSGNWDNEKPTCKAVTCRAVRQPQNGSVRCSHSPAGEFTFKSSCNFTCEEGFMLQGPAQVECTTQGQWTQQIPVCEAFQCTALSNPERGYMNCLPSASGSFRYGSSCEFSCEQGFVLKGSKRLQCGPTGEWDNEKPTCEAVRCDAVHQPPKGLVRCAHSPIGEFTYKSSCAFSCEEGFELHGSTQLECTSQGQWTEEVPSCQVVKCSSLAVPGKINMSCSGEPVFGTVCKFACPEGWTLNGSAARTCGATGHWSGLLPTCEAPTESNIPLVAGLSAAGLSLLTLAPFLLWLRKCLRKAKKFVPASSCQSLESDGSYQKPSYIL

COc1cc(C=O)cc2c1[C@H](COC(N)=O)[C@]1(OC(C)=O)ON2C[C@H]2[C@@H]1N2C(C)=O
active: [1] 2.45 µM | [2] 1.48 µM | [3] 1.25 µM | [4] 0.565 µM | [5] 1 µM | [6] 0.144 µM | [7] 11.6 µM | [8] 13 µM | [9] 3.36 µM | [10] 20 µM | [11] 2.26 µM | [12] 2.21 µM | [13] 1.1 µM | [14] 2.07 µM | [15] 11.4 µM | CD40, CD40 (gene 958) 20 µM | [16] 10.6 µM | [17] 13.3 µM | [18] 6.69 µM | [19] 19.7 µM

CC(C)(C)C(O)(CCc1ccc(Cl)cc1)Cn1cncn1 (stereo not given)
inactive: [1] | [2] | [3] | [4] | [5] | [6] | [7] | [8] | [9] | [10] | [11] | [12] | [13] | [14] | [15] | CD40, CD40 (gene 958) | [16] | [17] | [19]

c1ccc(NNc2ccccc2)cc1
inactive: [1] | [2] | [3] | [4] | [5] | [6] | [7] | [8] | [9] | [10] | [12] | [13] | [14] | [15] | CD40, CD40 (gene 958) | [16] | [17] | [19]

CCCCCCCCOC(=O)c1ccc(C(=O)OCCCCCCCC)c(C(=O)OCCCCCCCC)c1
inactive: [1] | [2] | [3] | [4] | [5] | [6] | [7] | [8] | [9] | [10] | [11] | [12] | [13] | [14] | [15] | CD40, CD40 (gene 958) | [16] | [17] | [18] | [19]

ClC1=C(Cl)C2(Cl)C3C(Cl)C=CC3C1(Cl)C2(Cl)Cl (stereo not given)
active: [1] 11.2 µM | [2] 9.82 µM | [3] 10.6 µM | [4] 13.4 µM | [5] 8.26 µM | [6] 9.78 µM | [7] 30.2 µM | [8] 15.3 µM | [9] 28.6 µM | [10] 27.3 µM | [12] 14 µM | [13] 14.6 µM | [14] 13.8 µM | [15] 31 µM | CD40, CD40 (gene 958) 30.9 µM | [16] 30.6 µM | [17] 31.6 µM | [18] 29.5 µM | [19] 30 µM

O=C(Oc1ccc(Br)cc1)N1CCN2CCC1CC2
inactive: [1] | [2] | [3] | [4] | [5] | [6] | [7] | [8] | [9] | [10] | [11] | [12] | [13] | [14] | [15] | CD40, CD40 (gene 958) | [16] | [17] | [19]
